From PubChem BioAssay (NCI)
The panel holds about 83,000 compounds, 20% with a hit somewhere; the sample as a whole holds those more often.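 Single-dose data. Exposure time 48 hours. Values below 10 considered active.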 The source made the active and inactive calls.

Assays:
Test in all cases: NCI-60 one-dose screen, 48 h (100 = growth as untreated, 0 = no growth, -100 = all killed)
Details in all cases: 10 µM unless noted
HCT-15 colon = system: HCT-15 colon
HT29 colon = system: HT29 colon
SNB-75 CNS = system: SNB-75 CNS
SNB-19 CNS = system: SNB-19 CNS
U251 CNS = system: U251 CNS
PC-3 prostate = system: PC-3 prostate
UACC-62 melanoma = system: UACC-62 melanoma
SK-MEL-28 melanoma = system: SK-MEL-28 melanoma
LOX IMVI melanoma = system: LOX IMVI melanoma

Measured: growth

Cc1cc(N2CCN(c3ccnc4cc(Cl)ccc34)CC2)nc(N2CCOCC2)n1
inactive: HCT-15 colon 73.6% | HT29 colon 67.6% | SNB-75 CNS 88.9% | SNB-19 CNS 82.6% | U251 CNS 93.9% | PC-3 prostate 51.9% | UACC-62 melanoma 84.3% | SK-MEL-28 melanoma 104%

Cc1nn(-c2cc(=O)[nH]c3ccc(Cl)cc23)c(N)c1C#N
inactive: HCT-15 colon 103% | HT29 colon 110% | SNB-75 CNS 61.2% | SNB-19 CNS 108% | U251 CNS 102% | PC-3 prostate 95.6% | UACC-62 melanoma 98.8% | LOX IMVI melanoma 92.9% | SK-MEL-28 melanoma 115%

COc1cc(C)c(C2C(C#N)=C(N)Oc3n[nH]c(-c4cccs4)c32)cc1C(C)C (stereo unspecified)
inactive: HCT-15 colon 96.2% | HT29 colon 98.9% | SNB-75 CNS 86.8% | SNB-19 CNS 103% | U251 CNS 90.2% | PC-3 prostate 95.3% | UACC-62 melanoma 96.1% | LOX IMVI melanoma 98.6% | SK-MEL-28 melanoma 112%

COc1ccc(Nc2cc(C)nc(N3CCN(c4ccnc5cc(Cl)ccc45)CC3)n2)cc1
inactive: HCT-15 colon 14.8% | SNB-75 CNS 42.7% | SNB-19 CNS 48.1% | U251 CNS 37.6% | PC-3 prostate 33% | UACC-62 melanoma 17.7% | SK-MEL-28 melanoma 59.9%
active: HT29 colon 9.85%

O=C(Cn1cccc(Nc2ccccc2)c1=O)Nc1ccccc1
inactive: HCT-15 colon 101% | HT29 colon 106% | SNB-75 CNS 84.9% | SNB-19 CNS 97.1% | U251 CNS 97.8% | PC-3 prostate 97.3% | UACC-62 melanoma 93.6% | SK-MEL-28 melanoma 104%

COC[C@H](C)n1c(C2CCOCC2)nc2cnc3cc(-c4c(C)noc4C)c(OC)cc3c21
inactive: HCT-15 colon 34.6% | HT29 colon 23.4% | SNB-75 CNS 31.2% | SNB-19 CNS 64.8% | U251 CNS 54.1% | PC-3 prostate 44.8% | UACC-62 melanoma 31.7% | LOX IMVI melanoma 27% | SK-MEL-28 melanoma 59%

CS(=O)(=O)c1ccc(-n2nc(-c3ccc(Br)cc3)c3ccccc3c2=O)cc1
inactive: HCT-15 colon 93.4% | HT29 colon 101% | SNB-75 CNS 70.5% | SNB-19 CNS 92.5% | U251 CNS 97.1% | PC-3 prostate 89.3% | UACC-62 melanoma 97% | SK-MEL-28 melanoma 113%

O=C1Nc2c(ccc(Cl)c2Cl)/C1=C\c1ccc(C(F)(F)F)cc1
inactive: HCT-15 colon 81.9% | HT29 colon 74.4% | SNB-75 CNS 73.4% | SNB-19 CNS 81.6% | U251 CNS 74.2% | PC-3 prostate 62.5% | UACC-62 melanoma 61.9% | LOX IMVI melanoma 67% | SK-MEL-28 melanoma 97.4%

Cc1cc(N2CCCCCC2)nc(NC2CCCC(Nc3ccnc4cc(Cl)ccc34)C2)n1 (stereo unspecified)
active: HCT-15 colon -87.4% | HT29 colon -82.9% | SNB-75 CNS -78.7% | SNB-19 CNS -54.5% | U251 CNS -94.8% | PC-3 prostate -88.1% | UACC-62 melanoma -84.3% | LOX IMVI melanoma -93.1% | SK-MEL-28 melanoma -83.5%

COc1cc2c(cc1OC)C(Sc1ccc(SC)cc1)c1c(nc(N)c(C#N)c1N)O2 (stereo unspecified)
active: HCT-15 colon -71.5% | HT29 colon -55.2% | SNB-75 CNS -54.5% | SNB-19 CNS -77.9% | U251 CNS -99.3% | PC-3 prostate -75.8% | UACC-62 melanoma -61.3% | LOX IMVI melanoma -96.3% | SK-MEL-28 melanoma -55.5%

O=C(O)COc1ccc(Cl)cc1C1CCCCC1
inactive: HCT-15 colon 106% | HT29 colon 104% | SNB-75 CNS 88.1% | SNB-19 CNS 99.9% | U251 CNS 102% | PC-3 prostate 102% | UACC-62 melanoma 95.6% | LOX IMVI melanoma 106% | SK-MEL-28 melanoma 108%

Cc1cc(N2CCN(c3ccnc4cc(Cl)ccc34)CC2)nc(NC2CCCCC2)n1
inactive: SNB-75 CNS 58.2% | SNB-19 CNS 56.6% | U251 CNS 30.7% | PC-3 prostate 22.2% | SK-MEL-28 melanoma 23.9%
active: HCT-15 colon 3.54% | HT29 colon 6.72% | UACC-62 melanoma -48.7%

COc1cc(-c2nc3cc(Cl)c(Cl)cc3[nH]2)ccc1OCC(=O)N=Nc1c(O)[nH]c2ccccc12
active: HT29 colon -23.1% | SNB-75 CNS -90% | SNB-19 CNS 0.731% | U251 CNS -92% | PC-3 prostate -59.3% | UACC-62 melanoma -93.9% | LOX IMVI melanoma -100% | SK-MEL-28 melanoma -93.4%
inactive: HCT-15 colon 64.4%

COc1cc(-c2nn(C)nc2-c2cc3ccccc3s2)cc(OC)c1OC
active: HT29 colon -1.21%
inactive: HCT-15 colon 16.9% | SNB-75 CNS 48.1% | SNB-19 CNS 26.7% | U251 CNS 20.9% | PC-3 prostate 21.9% | UACC-62 melanoma 26% | LOX IMVI melanoma 38.3% | SK-MEL-28 melanoma 57.6%

CCOc1ccc(C(C)=O)cc1NC(=O)c1cccc(-c2nnn(CC)n2)c1
active: HT29 colon 7.72% | SNB-75 CNS 6.99%
inactive: HCT-15 colon 46.8% | SNB-19 CNS 36.5% | U251 CNS 22.1% | PC-3 prostate 27.3% | LOX IMVI melanoma 49.2%

O=C(C(=O)c1ccc2c(c1)OCO2)c1ccc2c(c1)OCO2
inactive: HCT-15 colon 110% | HT29 colon 103% | SNB-75 CNS 90.3% | SNB-19 CNS 104% | U251 CNS 103% | PC-3 prostate 100% | UACC-62 melanoma 105% | LOX IMVI melanoma 106% | SK-MEL-28 melanoma 110%

NC(=NCCCOc1ccc(Cl)cc1)Nc1ccc(Cl)cc1
active: HT29 colon 1.24%
inactive: HCT-15 colon 56% | SNB-75 CNS 44.8% | SNB-19 CNS 19.3% | U251 CNS 41.2% | PC-3 prostate 26.7% | LOX IMVI melanoma 40.3%

CCOc1ccc(-n2nc(C(=O)Nc3ccccc3)nc2-c2cc(OC)c(OC)c(OC)c2)cc1
inactive: HCT-15 colon 35.4% | HT29 colon 13% | SNB-75 CNS 35.1% | SNB-19 CNS 55.8% | U251 CNS 36.1% | PC-3 prostate 44.9% | LOX IMVI melanoma 55.8%

COc1ccc(CN2c3ccccc3Oc3ccccc32)cc1O
inactive: HCT-15 colon 28.1% | HT29 colon 72.7% | SNB-75 CNS 27.4% | SNB-19 CNS 34.9% | U251 CNS 24% | PC-3 prostate 31.4% | LOX IMVI melanoma 39.5%

O=c1oc2c(C(F)(F)F)cccc2cc1-c1csc(Nc2ccc(OCCF)cc2)n1
active: HT29 colon -11.5% | U251 CNS 5.11%
inactive: HCT-15 colon 17.3% | SNB-75 CNS 19.3% | SNB-19 CNS 27.7% | PC-3 prostate 21% | LOX IMVI melanoma 19.7%

C=C1C(=O)O[C@H]2[C@H]1CC/C(C=Nc1ccc(C(F)(F)F)cc1N)=C\CC[C@@]1(C)O[C@@H]21
inactive: SNB-75 CNS 41.1% | SNB-19 CNS 44% | U251 CNS 14.6% | PC-3 prostate 14.2%
active: HCT-15 colon 2.23% | HT29 colon 1.96% | LOX IMVI melanoma -48.9%

NC(=NCCCC1(c2ccccc2)CCCC1)Nc1ccc(Cl)cc1
inactive: HCT-15 colon 28.9% | SNB-75 CNS 41.1% | SNB-19 CNS 55.9% | PC-3 prostate 43.3%
active: HT29 colon -15.4% | U251 CNS -26.6% | LOX IMVI melanoma -50%

COc1cccc2c1C(=O)c1c(O)c3c(c(O)c1C2=O)C[C@](O)(C(=O)CO)C[C@H]3O[C@@H]1C[C@@H](NC(=O)CCCN(C)C2(c3ccc(F)cc3)CC3CCC2C3)[C@H](O)[C@@H](C)O1 (stereo partly specified)
active: HCT-15 colon 3.39% | HT29 colon -61.2% | SNB-19 CNS -66% | U251 CNS -98% | PC-3 prostate -76.7% | LOX IMVI melanoma -94.4%
inactive: SNB-75 CNS 30%

CCOc1ccc(-n2nc(C(=O)Nc3cc(OC)c(OC)c(OC)c3)nc2-c2cc(OC)c(OC)c(OC)c2)cc1
inactive: HCT-15 colon 82.1% | HT29 colon 84.6% | SNB-75 CNS 65.6% | SNB-19 CNS 82.1% | U251 CNS 85.1% | PC-3 prostate 70.2% | LOX IMVI melanoma 89%

COc1cc(-c2nc(C(=O)NCC(=O)NO)nn2-c2ccc(Cl)cc2)cc(OC)c1OC
inactive: HCT-15 colon 101% | HT29 colon 96.4% | SNB-75 CNS 87.7% | SNB-19 CNS 100% | U251 CNS 96.1% | PC-3 prostate 87.9% | LOX IMVI melanoma 95.9%

C/C1=C\CC[C@@]2(C)O[C@H]2[C@H]2OC(=O)C(CN3CCN(CC4C(=O)O[C@H]5[C@H]4CC/C(C)=C/CC[C@@]4(C)O[C@@H]54)CC3)[C@@H]2CC1 (stereo partly specified)
inactive: HCT-15 colon 95% | HT29 colon 104% | SNB-75 CNS 85.4% | SNB-19 CNS 99.2% | U251 CNS 94% | PC-3 prostate 92% | LOX IMVI melanoma 93.7%

OCCN1CCN(c2nc(Nc3ccc(-c4nc5ccccc5[nH]4)cc3)c3cn[nH]c3n2)CC1
active: HCT-15 colon -78.9% | HT29 colon -91.4% | SNB-75 CNS -96.6% | SNB-19 CNS -76.7% | U251 CNS -99.7% | PC-3 prostate -76.1% | LOX IMVI melanoma -89.2%

CCOC(=O)c1sc(Nc2ccc(Cl)cc2)nc1C
inactive: HCT-15 colon 13.1% | SNB-19 CNS 37% | U251 CNS 13.5% | PC-3 prostate 14.2%
active: HT29 colon 4.65% | SNB-75 CNS -11.2% | LOX IMVI melanoma 9.91%

COc1ccc(-c2nnc(SCC(=O)c3ccc(Cl)cc3)o2)cc1
inactive: HCT-15 colon 104% | HT29 colon 96% | SNB-75 CNS 88.8% | SNB-19 CNS 101% | U251 CNS 99.8% | PC-3 prostate 101% | LOX IMVI melanoma 97.1%

COc1ccc(-c2nc(SCC(=O)Nc3ccc(C(=O)/C=C/c4ccc(Cl)cc4)cc3)[nH]c(=O)c2C#N)cc1
active: U251 CNS -15.3% | LOX IMVI melanoma -79.4%
inactive: HCT-15 colon 97.9% | HT29 colon 103% | SNB-75 CNS 85.2% | SNB-19 CNS 39.4% | PC-3 prostate 93.6%

COc1ccc2c(c1)C(=O)/C(=C/c1cccnc1)CC2
inactive: HCT-15 colon 92.8% | HT29 colon 92.5% | SNB-75 CNS 91.6% | SNB-19 CNS 88.7% | U251 CNS 86.7% | PC-3 prostate 101% | LOX IMVI melanoma 88.5%

COc1ccccc1Nc1nc(-c2cc3cccc(C(F)(F)F)c3oc2=O)cs1
inactive: HCT-15 colon 16% | SNB-75 CNS 15% | SNB-19 CNS 26.7% | PC-3 prostate 21.2% | LOX IMVI melanoma 17.3%
active: HT29 colon 3.1% | U251 CNS 9.97%

COc1cc2c(cc1O)CC[C@@H]1[C@@H]2CC[C@]2(C)[C@@H](OCCCN(C)C)CC[C@@H]12
active: HCT-15 colon -54.6% | HT29 colon -90.8% | SNB-75 CNS -65.4% | SNB-19 CNS -20.6% | U251 CNS -74.2% | PC-3 prostate -18.6% | LOX IMVI melanoma -91.5%
